Measurements published in PubChem BioAssay (EPA / NIEHS).
Active and inactive are the calls of the source. The calls were made as follows: active = hit-call score of the fitted dose curve at least 0.9, where 1 is the maximum; inactive = score below 0.9.

Tests used:
[1] = molecular target: CCAAT/enhancer-binding protein beta (Homo sapiens) (UniProt P17676); assay: ATG_C_EBP_CIS: Attagene CIS-FACTORIAL HepG2 Assay for human CCAAT/Enhancer Binding Protein (C/EBP) beta (AID 2282927); settings: HepG2 Attagene cis-factorial transcription factor reporter; actives raise or lower the signal
Sequence of CCAAT/enhancer-binding protein beta (Homo sapiens) (P17676 whole entry, looked up): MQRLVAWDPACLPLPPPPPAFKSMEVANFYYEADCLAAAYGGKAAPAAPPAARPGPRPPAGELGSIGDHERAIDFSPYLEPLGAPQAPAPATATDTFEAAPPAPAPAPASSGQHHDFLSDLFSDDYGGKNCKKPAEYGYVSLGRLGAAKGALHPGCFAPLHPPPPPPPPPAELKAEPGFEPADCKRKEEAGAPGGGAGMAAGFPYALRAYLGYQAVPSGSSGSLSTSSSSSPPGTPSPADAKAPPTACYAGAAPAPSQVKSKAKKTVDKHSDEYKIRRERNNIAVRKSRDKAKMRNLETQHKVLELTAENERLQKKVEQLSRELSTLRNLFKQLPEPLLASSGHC
Method in brief: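 HepG2 transiently transfected with multiplexed reporter units under cis-regulatory promoters reporting endogenous C/EBPb activity. After 24 h exposure, reporter mRNA assayed by RT-PCR, fluorescent labelling, HpaI digestion and capillary electrophoresis; bidirectional fitting versus DMSO.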

[2] = ATG_CMV_CIS: Attagene CIS-FACTORIAL HepG2 Assay for human CMV (Internal Marker) (AID 2282928); settings: HepG2 CMV promoter reporter, transcription factor profiling; actives raise or lower the signal;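 also: endpoint acts as a background internal control marker rather than a target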
Method in brief: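 HepG2 cells transiently transfected with multiple cis-regulated reporter units; 24 h compound exposure. Reporter mRNA quantified by RT-PCR, 6-FAM primer-extension labeling, HpaI digestion and capillary electrophoresis; bidirectional fitting against DMSO baseline.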

[3] = ATG_DR4_LXR_CIS: Attagene CIS-FACTORIAL HepG2 Assay for human Liver X Receptor (LXR), DR4 submotif (AID 2282929); settings: HepG2 Attagene DR4 cis-reporter, mRNA transcription; actives raise or lower the signal
Method in brief: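 Cells were transfected with multiple reporter transcription units, exposed to chemicals for 24 hours, then lysed for RNA. Reporter mRNA induction was measured by RT-PCR with capillary electrophoresis detection and fitted in both directions relative to DMSO.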

[4] = ATG_AP_1_CIS: Attagene CIS-FACTORIAL HepG2 Assay for human Activator Protein 1 (AP-1) (AID 2282931); settings: HepG2 Attagene cis-factorial AP-1 reporter mRNA; actives raise or lower the signal
Method in brief: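 Endogenous transcription-factor activity in human HepG2 liver cells is read through a cis-promoter reporter transcript, sampled 24 h after dosing. Detection uses RT-PCR with capillary electrophoresis; values come from bidirectional fitting relative to DMSO.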

[5] = ATG_BRE_CIS: Attagene CIS-FACTORIAL HepG2 Assay for human Bone Morphogenetic Protein (BMP) Response Element (BRE) (AID 2282933); settings: HepG2 BMP response element reporter, Attagene transcription factor profiling; actives raise or lower the signal
Method in brief: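 Gain- or loss-of-signal was derived by bidirectional fitting against DMSO controls. The signal came from reporter mRNA, measured by RT-PCR and capillary electrophoresis, in HepG2 cells transiently carrying multiple reporter units and dosed for 24 h.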

[6] = ATG_E_Box_CIS: Attagene CIS-FACTORIAL HepG2 Assay for human Enhancer Box (E-box) (AID 2282936); settings: HepG2 E-box cis-reporter transcription, actives raise or lower the signal
Method in brief: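 HepG2 cells transiently transfected with multiplexed cis-element reporter units, dosed 24 h; reporter mRNA quantified by RT-PCR, 6-FAM labelling, HpaI digestion and capillary electrophoresis. E-box (USF1) signal fitted bidirectionally vs DMSO.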

[7] = ATG_EGR_CIS: Attagene CIS-FACTORIAL HepG2 Assay for human Early Growth Response 1 (EGR1) (AID 2282938); settings: HepG2 Attagene CIS-FACTORIAL EGR reporter mRNA; actives raise or lower the signal
Method in brief: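 Endogenous TF activity in HepG2 liver cells was gauged through cis-promoter reporter constructs transiently transfected. After 24 h dosing, reporter mRNA was quantified by RT-PCR and capillary electrophoresis, and curves fitted in both directions versus DMSO.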

[8] = ATG_M_19_CIS: Attagene CIS-FACTORIAL HepG2 Assay for M19 Transcription Factor (Internal Marker) (AID 2282939); settings: HepG2 Attagene CIS-FACTORIAL M19 internal marker reporter; actives raise or lower the signal
Method in brief: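 Following a 24 h exposure, RNA from transfected HepG2 cells was reverse-transcribed, PCR-amplified with reporter-specific primers, end-labelled with 6-FAM and HpaI-digested before capillary separation. Values represent gain or loss versus DMSO.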

[9] = ATG_Ets_CIS: Attagene CIS-FACTORIAL HepG2 Assay for human Erythroblast Transformation Specific (ETS) (AID 2282941); settings: HepG2 ETS cis-reporter transcription, actives raise or lower the signal
Method in brief: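 HepG2 cells transiently transfected with cis-promoter reporter transcription units were dosed for 24 h; reporter mRNA was measured by RT-PCR, 6-FAM primer extension, HpaI digestion and capillary electrophoresis, with bidirectional fitting against DMSO baseline.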

[10] = ATG_FoxO_CIS: Attagene CIS-FACTORIAL HepG2 Assay for human Forkhead box O (FoxO) (AID 2282943); settings: HepG2 Attagene cis-reporter, FoxO element, mRNA; actives raise or lower the signal
Method in brief: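 HepG2 cells transiently transfected with cis-element-driven reporter units report endogenous FoxO activity. After 24 h chemical exposure, reporter mRNA quantified by RT-PCR, fluorescent labeling, HpaI digestion and capillary electrophoresis; bidirectional fit versus DMSO.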

[11] = ATG_GATA_CIS: Attagene CIS-FACTORIAL HepG2 Assay for human GATA Binding Protein (AID 2282944); settings: HepG2 GATA cis-element reporter, Attagene multiplex mRNA; actives raise or lower the signal
Method in brief: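 DMSO serves as negative control and baseline for bidirectional fitting of reporter mRNA changes. HepG2 cells bearing transiently transfected cis-promoter reporters were exposed 24 h; transcripts detected via RT-PCR and capillary electrophoresis.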

[12] = ATG_ISRE_CIS: Attagene CIS-FACTORIAL HepG2 Assay for human Interferon Regulatory Factor 1 (IRF1) binding to an Interferon-Stimulated Response Element (ISRE) (AID 2282948); settings: HepG2 ISRE cis-reporter (Attagene), mRNA transcription readout; actives raise or lower the signal
Method in brief: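 HepG2 cells transiently transfected with multiplexed cis-promoter reporter units; after 24 h compound exposure, reporter mRNA quantified by RT-PCR, FAM labelling, HpaI digestion and capillary electrophoresis. Bidirectional fit versus DMSO baseline.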

[13] = ATG_M_06_CIS: Attagene CIS-FACTORIAL HepG2 Assay for M06 Transcription Factor (Internal Marker) (AID 2282950); settings: HepG2 Attagene CIS-FACTORIAL M06 internal marker reporter; actives raise or lower the signal
Method in brief: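 Fluorescence-labelled RT-PCR products from cis-promoter reporter units, cut with HpaI and resolved by capillary electrophoresis, give the signal. Cells are human HepG2, dosed for 24 h. Serves as background control, fitted relative to DMSO.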

[14] = ATG_MRE_CIS: Attagene CIS-FACTORIAL HepG2 Assay for human Metal Responsive Element (MRE) (AID 2282954); settings: HepG2 MRE cis-reporter transcription, Attagene multiplex; actives raise or lower the signal
Method in brief: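 HepG2 cells transiently transfected with cis-element-driven reporter units; mRNA measured 24 h after dosing. Reporter transcripts quantified by RT-PCR, FAM labelling, HpaI digestion and capillary electrophoresis; bidirectional fit versus DMSO.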

[15] = molecular target: Paired box protein Pax-6 (Homo sapiens) (UniProt P26367); assay: ATG_Pax6_CIS: Attagene CIS-FACTORIAL HepG2 Assay for human Paired Box 6 (PAX6) (AID 2282956); settings: HepG2 CIS-FACTORIAL PAX6 reporter transcription, RNA readout; actives raise or lower the signal
Sequence of Paired box protein Pax-6 (Homo sapiens) (P26367 whole entry, looked up): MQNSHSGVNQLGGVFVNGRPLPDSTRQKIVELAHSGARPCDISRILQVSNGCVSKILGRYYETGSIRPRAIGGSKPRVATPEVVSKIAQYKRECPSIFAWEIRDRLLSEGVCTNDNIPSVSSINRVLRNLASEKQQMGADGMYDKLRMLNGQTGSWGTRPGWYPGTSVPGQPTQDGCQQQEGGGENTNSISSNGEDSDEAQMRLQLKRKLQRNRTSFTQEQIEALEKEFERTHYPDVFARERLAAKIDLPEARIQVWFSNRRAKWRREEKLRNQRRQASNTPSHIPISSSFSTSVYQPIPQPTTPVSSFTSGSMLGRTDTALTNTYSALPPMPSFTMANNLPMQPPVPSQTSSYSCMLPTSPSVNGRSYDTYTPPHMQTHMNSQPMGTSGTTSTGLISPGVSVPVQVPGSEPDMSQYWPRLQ
Method in brief: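 HepG2 cells transiently transfected with multiplexed cis-promoter reporter units (endogenous TF activity) were dosed for 24 h. Reporter mRNA was quantified by RT-PCR, 6-FAM labeling, HpaI digestion and capillary electrophoresis; bidirectional fitting versus DMSO baseline.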

[16] = ATG_Sox_CIS: Attagene CIS-FACTORIAL HepG2 Assay for human SRY-box transcription factor (SOX) (AID 2282960); settings: HepG2 Attagene cis-factorial SOX reporter, mRNA; actives raise or lower the signal
Method in brief: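 Transient MRTU transfection of HepG2; 24 h compound incubation; TriZol RNA, oligo(dT) RT, PCR, 6-FAM primer extension, HpaI cut, CE. Bidirectional fit, DMSO = baseline.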

[17] = molecular target: Transcription factor Sp1 (Homo sapiens) (UniProt P08047); assay: ATG_Sp1_CIS: Attagene CIS-FACTORIAL HepG2 Assay for human Specificity Protein 1 (Sp1) (AID 2282961); settings: HepG2 Sp1 cis-reporter transcription, actives raise or lower the signal
Sequence of Transcription factor Sp1 (Homo sapiens) (P08047 whole entry, looked up): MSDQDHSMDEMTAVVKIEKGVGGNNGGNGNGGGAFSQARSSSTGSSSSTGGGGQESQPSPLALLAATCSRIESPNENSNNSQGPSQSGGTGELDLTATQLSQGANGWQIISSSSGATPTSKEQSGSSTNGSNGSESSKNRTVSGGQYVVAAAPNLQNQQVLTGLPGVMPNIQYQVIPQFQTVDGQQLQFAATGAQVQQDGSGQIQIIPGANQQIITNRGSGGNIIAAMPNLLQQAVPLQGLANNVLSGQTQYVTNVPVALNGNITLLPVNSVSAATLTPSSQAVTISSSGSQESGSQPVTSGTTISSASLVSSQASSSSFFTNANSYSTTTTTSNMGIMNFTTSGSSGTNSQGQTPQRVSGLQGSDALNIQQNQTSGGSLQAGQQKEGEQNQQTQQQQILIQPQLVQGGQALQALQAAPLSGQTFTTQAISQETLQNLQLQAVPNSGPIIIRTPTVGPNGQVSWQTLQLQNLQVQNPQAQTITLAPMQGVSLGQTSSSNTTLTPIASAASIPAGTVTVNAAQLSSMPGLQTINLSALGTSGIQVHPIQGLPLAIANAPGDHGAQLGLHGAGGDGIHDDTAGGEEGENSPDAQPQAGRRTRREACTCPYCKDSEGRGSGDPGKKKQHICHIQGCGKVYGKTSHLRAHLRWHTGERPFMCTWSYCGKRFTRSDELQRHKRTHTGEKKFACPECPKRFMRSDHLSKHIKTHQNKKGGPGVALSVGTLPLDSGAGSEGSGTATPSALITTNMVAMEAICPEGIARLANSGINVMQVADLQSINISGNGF
Method in brief: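 Endogenous Sp1 activity was gauged in human liver HepG2 cells bearing transfected reporter units under a cis-regulating promoter. After 24 h dosing, reporter mRNA was quantified by RT-PCR with capillary electrophoresis, and activity fitted bidirectionally versus DMSO.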

[18] = molecular target: Signal transducer and activator of transcription 3 (Homo sapiens) (UniProt P40763); assay: ATG_STAT3_CIS: Attagene CIS-FACTORIAL HepG2 Assay for human Signal Transducer and Activator of Transcription 3 (STAT3) (AID 2282963); settings: HepG2, Attagene cis-factorial STAT3 reporter transcription; actives raise or lower the signal
Sequence of Signal transducer and activator of transcription 3 (Homo sapiens) (P40763 whole entry, looked up): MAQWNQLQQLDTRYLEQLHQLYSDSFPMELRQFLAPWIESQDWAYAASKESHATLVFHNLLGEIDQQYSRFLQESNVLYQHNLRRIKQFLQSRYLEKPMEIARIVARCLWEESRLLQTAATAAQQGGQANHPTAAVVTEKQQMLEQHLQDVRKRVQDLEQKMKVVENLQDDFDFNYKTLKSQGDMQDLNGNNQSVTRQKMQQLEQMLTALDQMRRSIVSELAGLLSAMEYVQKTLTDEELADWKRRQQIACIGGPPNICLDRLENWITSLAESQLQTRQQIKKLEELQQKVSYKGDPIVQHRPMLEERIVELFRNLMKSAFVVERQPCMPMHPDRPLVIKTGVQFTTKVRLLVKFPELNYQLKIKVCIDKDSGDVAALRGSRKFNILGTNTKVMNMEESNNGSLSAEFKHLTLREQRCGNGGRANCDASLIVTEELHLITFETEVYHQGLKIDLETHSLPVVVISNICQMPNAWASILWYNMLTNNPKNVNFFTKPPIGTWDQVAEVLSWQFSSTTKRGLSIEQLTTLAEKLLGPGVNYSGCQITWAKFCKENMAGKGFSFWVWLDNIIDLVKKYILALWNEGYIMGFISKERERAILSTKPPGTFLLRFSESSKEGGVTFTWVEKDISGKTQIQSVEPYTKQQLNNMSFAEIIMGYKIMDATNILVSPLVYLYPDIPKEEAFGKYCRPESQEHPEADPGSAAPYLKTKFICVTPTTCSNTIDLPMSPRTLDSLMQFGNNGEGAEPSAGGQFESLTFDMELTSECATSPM
Method in brief: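 HepG2 cells transiently transfected with multiple cis-element-driven reporter units report endogenous transcription factor activity. After 24 h compound exposure, reporter mRNA is measured by RT-PCR, 6-FAM labelling, HpaI digestion and capillary electrophoresis. Fitted bidirectionally versus DMSO.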

[19] = ATG_TA_CIS: Attagene CIS-FACTORIAL HepG2 Assay for human TA Basal Promoter (AID 2282964); settings: HepG2 Attagene CIS-factorial TA basal promoter reporter; actives raise or lower the signal
Method in brief: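 Multiplexed mRNA reporter assay, HepG2, 24 h. Reporter cDNA amplified, 6-FAM primer-extended, HpaI-cut, CE-sized; DMSO = negative control and baseline.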

[20] = ATG_TCF_b_cat_CIS: Attagene CIS-FACTORIAL HepG2 Assay for human T-Cell-Factor with beta-catenin (TCF/b-cat) (AID 2282965); settings: HepG2 TCF/beta-catenin cis-reporter transcription, actives raise or lower the signal
Method in brief: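 HepG2 cells transiently transfected with cis-promoter-driven multiplexed reporter units; reporter mRNA measured 24 h after dosing by RT-PCR, FAM labelling, HpaI digestion and capillary electrophoresis. Bidirectional fitting relative to DMSO baseline.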

Measured: AC50

CCC(C)c1cc([N+](=O)[O-])cc([N+](=O)[O-])c1OC(=O)C=C(C)C (stereo not given)
active: [1] 100 µM | [4] 25.1 µM | [5] 8.06 µM | [6] 17.7 µM | [7] 27.7 µM | [9] 100 µM | [10] 57.3 µM | [12] 141 µM | [14] 27.5 µM | [15] 37.1 µM | [16] 53.7 µM | [17] 26.2 µM | [18] 80.1 µM | [19] 100 µM | [20] 31.8 µM
inactive: [2] | [3] | [8] | [11] | [13]

C[C@]12CC[C@H]3[C@@H](CC[C@@]45O[C@@H]4C(O)=C(C#N)C[C@]35C)[C@@H]1CC[C@@H]2O
active: [2] 100 µM | [7] 63.3 µM | [12] 100 µM | [14] 62.1 µM | [15] 44.2 µM | [20] 75 µM
inactive: all other assays above

COc1cc(OC)c(OC)cc1C=O
inactive: all assays above

CC[N+](=O)[O-]
inactive: all assays above

CCCCCCCCCCCC#N
active: [2] 103 µM | [3] 148 µM | [4] 73.6 µM | [14] 136 µM | [16] 103 µM | [17] 76.4 µM
inactive: all other assays above

[N-]=[N+]=CC(=O)OC[C@H](N)C(=O)O
inactive: all assays above

CCc1cc(C)cc(CC)c1-c1c(OC(=O)C(C)(C)C)n2n(c1=O)CCOCC2
inactive: all assays above

O=C1Nc2ccc(Cl)cc2C(c2ccccc2)=NC1O (stereo not given)
active: [20] 28.9 µM
inactive: all other assays above

CCC(C)(C)O
inactive: all assays above

N#Cc1cc(I)c(O)c(I)c1
active: [4] 100 µM | [17] 100 µM
inactive: all other assays above

Cc1ncc(C[n+]2csc(CCO)c2C)c(N)n1
inactive: all assays above

C=CC(=O)OCC(CC)CCCC (stereo not given)
active: [3] 147 µM
inactive: all other assays above

O=C(NCNC(=O)NC1C(=O)NC(=O)N1CO)NC1C(=O)NC(=O)N1CO (stereo not given)
active: [4] 130 µM | [14] 162 µM | [15] 133 µM
inactive: all other assays above

CC1(C)C(=O)NC(=O)NC1=O
inactive: all assays above

CCOP(=O)(OCC)Oc1ccc([N+](=O)[O-])cc1
inactive: all assays above

O=S(=O)(O)OOS(=O)(=O)O
inactive: all assays above

CN1C(=O)CCS(=O)(=O)C1c1ccc(Cl)cc1 (stereo not given)
inactive: all assays above

c1ccc(P(c2ccccc2)c2ccccc2)cc1
active: [3] 31.5 µM | [20] 158 µM
inactive: all other assays above

CC(C)(Cl)Cl
inactive: all assays above

CC(C)CCCCCCCOP(=O)(Oc1ccccc1)Oc1ccccc1
active: [2] 55.6 µM | [3] 21.6 µM | [4] 33.3 µM
inactive: all other assays above
